# Measurements taken from the supplement of paper PMC8728848.
# Only a selection was taken, and the strongest signals are over-represented in it overall.
# B1: CLECb-Precomplexed (Mus musculus), P43025 (protein)
# chain: MAKNGLVLCILVVSLLLDQTDGYPSRMKARKHSKRRVKAKDDDLKSQVEKLWREVNALKEMQALQTVCLRGTKVHKKCYLASEGLKHYHEANEDCISKGGTLVVPRNSDEINALRDYGKRSLPGVNDFWLGINDMVTEGKFLDVHGFAVSFLNWDRAQPSGGKRENCVLFSQSAQGKWSDEACRSSKRYICEFIIPTRTRPLEQKLISEEDLAANDILDYKDDDDKV
# Columns and labels:
# Assay in all cases: glycan array binding signal (z-score within array); higher = stronger binding
# Conditions in all cases: glycan notation: IUPAC condensed, linker removed
# [1] = target: Fuc(a1-2)Gal(b1-3)GlcNAc6S
# How it was run: (§1)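 Columns mapping to the same glycan were averaged after glycan names were converted to IUPAC-condensed notation. The data come from 3228 arrays in the Consortium for Functional Glycomics database, limited to those with an available protein sequence. Binding is reported as a within-array Z-score averaged across arrays of one protein sequence and across linkers.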
# [2] = target: Fuc(a1-2)Gal(b1-4)GlcNAc(b1-2)Man(a1-3)[Fuc(a1-2)Gal(b1-4)GlcNAc(b1-2)Man(a1-6)]Man(b1-4)GlcNAc(b1-4)GlcNAc
# How it was run: as §1
# [3] = target: Fuc(a1-2)Gal6S(b1-3)GlcNAc
# How it was run: as §1
# [4] = target: Fuc(a1-2)[GalNAc(a1-3)]Gal(b1-4)Glc
# How it was run: as §1
# [5] = target: Fuc(a1-2)[GalNAc(a1-3)]Gal(b1-4)GlcNAc(b1-2)Man(a1-3)[Fuc(a1-2)[GalNAc(a1-3)]Gal(b1-4)GlcNAc(b1-2)Man(a1-6)]Man(b1-4)GlcNAc(b1-4)GlcNAc
# How it was run: as §1
# [6] = target: Fuc(a1-2)[GalNAc(b1-3)]Gal
# How it was run: as §1
# [7] = target: Fuc(a1-3)[Gal(b1-4)]GlcNAc
# How it was run: as §1
# [8] = target: Fuc(a1-3)[Gal(b1-4)]GlcNAc(b1-6)[Gal(b1-3)GlcNAc(b1-3)]Gal(b1-4)Glc
# How it was run: as §1
# [9] = target: Fuc(a1-3)[Gal3S(b1-4)]GlcNAc6S
# How it was run: as §1
# [10] = target: Gal(a1-3)Gal(b1-3)GlcNAc(b1-3)GalNAc
# How it was run: as §1
# [11] = target: Gal(a1-3)Gal(b1-3)[Fuc(a1-4)]GlcNAc(b1-2)Man(a1-3)[Gal(a1-3)Gal(b1-3)[Fuc(a1-4)]GlcNAc(b1-2)Man(a1-6)]Man(b1-4)GlcNAc(b1-4)GlcNAc
# How it was run: as §1
# Gal(a1-3)GalNAc = target: Gal(a1-3)GalNAc
# How it was run: as §1
# [12] = target: Gal(b1-3)GlcNAc(b1-3)Gal(b1-3)GlcNAc
# How it was run: as §1
# [13] = target: Gal(b1-3)GlcNAc(b1-3)Gal(b1-4)GlcNAc(b1-2)Man(a1-3)[Gal(b1-3)GlcNAc(b1-3)Gal(b1-4)GlcNAc(b1-2)Man(a1-6)]Man(b1-4)GlcNAc(b1-4)GlcNAc
# How it was run: as §1
# [14] = target: Gal(b1-3)GlcNAc(b1-6)[Gal(b1-3)]GalNAc
# How it was run: as §1
# [15] = target: Gal(b1-3)[Fuc(a1-4)]GlcNAc(b1-2)Man
# How it was run: as §1
# [16] = target: Gal(b1-3)[Fuc(a1-4)]GlcNAc(b1-2)Man(a1-3)[Gal(b1-3)[Fuc(a1-4)]GlcNAc(b1-2)Man(a1-6)]Man(b1-4)GlcNAc(b1-4)[Fuc(a1-6)]GlcNAc
# How it was run: as §1
# [17] = target: Gal(b1-3)[Fuc(a1-4)]GlcNAc(b1-3)Gal(b1-3)[Fuc(a1-4)]GlcNAc
# How it was run: as §1
# [18] = target: Gal(b1-4)GlcNAc(b1-2)Man(a1-3)[GlcNAc(b1-2)Man(a1-6)]Man(b1-4)GlcNAc(b1-4)GlcNAc
# How it was run: as §1
# [19] = target: Gal(b1-4)GlcNAc(b1-2)[Gal(b1-4)GlcNAc(b1-6)]Man(a1-6)[Gal(b1-4)GlcNAc(b1-2)Man(a1-3)]Man(b1-4)GlcNAc(b1-4)GlcNAc
# How it was run: as §1
# [20] = target: Gal(b1-4)GlcNAc(b1-3)Gal(b1-4)Glc
# How it was run: as §1
# [21] = target: Gal(b1-4)GlcNAc(b1-3)Gal(b1-4)GlcNAc(b1-2)Man(a1-3)[Gal(b1-4)GlcNAc(b1-3)Gal(b1-4)GlcNAc(b1-2)Man(a1-6)]Man(b1-4)GlcNAc(b1-4)GlcNAc
# How it was run: as §1
# [22] = target: Gal(b1-4)GlcNAc(b1-3)Gal(b1-4)GlcNAc(b1-3)Gal(b1-4)GlcNAc(b1-2)[Gal(b1-4)GlcNAc(b1-3)Gal(b1-4)GlcNAc(b1-3)Gal(b1-4)GlcNAc(b1-6)]Man(a1-6)[Gal(b1-4)GlcNAc(b1-3)Gal(b1-4)GlcNAc(b1-3)Gal(b1-4)GlcNAc(b1-2)Man(a1-3)]Man(b1-4)GlcNAc(b1-4)[Fuc(a1-6)]GlcNAc
# How it was run: as §1
# [23] = target: Gal(b1-4)GlcNAc(b1-3)Gal(b1-4)GlcNAc(b1-3)Gal(b1-4)GlcNAc(b1-3)Gal(b1-4)GlcNAc(b1-3)Gal(b1-4)GlcNAc(b1-2)Man(a1-3)[Gal(b1-4)GlcNAc(b1-3)Gal(b1-4)GlcNAc(b1-3)Gal(b1-4)GlcNAc(b1-3)Gal(b1-4)GlcNAc(b1-3)Gal(b1-4)GlcNAc(b1-2)Man(a1-6)]Man(b1-4)GlcNAc(b1-4)GlcNAc
# How it was run: as §1
# [24] = target: Gal(b1-4)GlcNAc(b1-3)Gal(b1-4)GlcNAc(b1-3)Gal(b1-4)GlcNAc(b1-3)Gal(b1-4)GlcNAc(b1-3)Gal(b1-4)GlcNAc(b1-2)[Gal(b1-4)GlcNAc(b1-3)Gal(b1-4)GlcNAc(b1-3)Gal(b1-4)GlcNAc(b1-3)Gal(b1-4)GlcNAc(b1-3)Gal(b1-4)GlcNAc(b1-6)]Man(a1-6)[Gal(b1-4)GlcNAc(b1-3)Gal(b1-4)GlcNAc(b1-3)Gal(b1-4)GlcNAc(b1-3)Gal(b1-4)GlcNAc(b1-3)Gal(b1-4)GlcNAc(b1-2)Man(a1-3)]Man(b1-4)GlcNAc(b1-4)[Fuc(a1-6)]GlcNAc
# How it was run: as §1
# [25] = target: Gal3S(b1-4)[Fuc(a1-3)]Glc6S
# How it was run: as §1
# [26] = target: Gal3S(b1-4)[Fuc(a1-3)]GlcNAc6S
# How it was run: as §1
# Gal3S6S(b1-4)GlcNAc = target: Gal3S6S(b1-4)GlcNAc
# How it was run: as §1
# Gal6S(b1-4)Glc6S = target: Gal6S(b1-4)Glc6S
# How it was run: as §1
# Gal6S(b1-4)GlcNAc6S = target: Gal6S(b1-4)GlcNAc6S
# How it was run: as §1
# [27] = target: GalNAc(b1-4)GlcNAc(b1-2)Man(a1-3)[GalNAc(b1-4)GlcNAc(b1-2)Man(a1-6)]Man(b1-4)GlcNAc(b1-4)GlcNAc
# How it was run: as §1
# [28] = target: GlcNAc(a1-4)Gal(b1-4)GlcNAc(b1-3)Gal(b1-4)GlcNAc
# How it was run: as §1
# [29] = target: GlcNAc(b1-3)Gal(b1-4)GlcNAc(b1-2)Man(a1-3)[GlcNAc(b1-3)Gal(b1-4)GlcNAc(b1-2)Man(a1-6)]Man(b1-4)GlcNAc(b1-4)[Fuc(a1-6)]GlcNAc
# How it was run: as §1
# [30] = target: GlcNAc(b1-3)Gal(b1-4)GlcNAc(b1-3)Gal(b1-4)GlcNAc(b1-3)Gal(b1-4)GlcNAc(b1-2)Man(a1-3)[GlcNAc(b1-3)Gal(b1-4)GlcNAc(b1-3)Gal(b1-4)GlcNAc(b1-3)Gal(b1-4)GlcNAc(b1-2)Man(a1-6)]Man(b1-4)GlcNAc(b1-4)[Fuc(a1-6)]GlcNAc
# How it was run: as §1
# GlcNAc(b1-3)Man = target: GlcNAc(b1-3)Man
# How it was run: as §1
# [31] = target: GlcNAc(b1-3)[GlcNAc(b1-4)][GlcNAc(b1-6)]GlcNAc
# How it was run: as §1
# [32] = target: GlcNAc(b1-4)Gal(b1-4)GlcNAc
# How it was run: as §1
# [33] = target: GlcNAc(b1-4)GlcNAc(b1-4)GlcNAc
# How it was run: as §1
# [34] = target: GlcNAc(b1-4)GlcNAc(b1-4)GlcNAc(b1-4)GlcNAc(b1-4)GlcNAc(b1-4)GlcNAc
# How it was run: as §1
# [35] = target: Neu5Ac(a2-3)Gal(b1-3)GlcNAc(b1-2)Man(a1-3)[GlcNAc(b1-4)][Neu5Ac(a2-3)Gal(b1-3)GlcNAc(b1-2)Man(a1-6)]Man(b1-4)GlcNAc(b1-4)GlcNAc
# How it was run: as §1
# [36] = target: Neu5Ac(a2-3)Gal(b1-4)GlcNAc(b1-2)Man(a1-3)[Neu5Ac(a2-6)Gal(b1-4)GlcNAc(b1-2)Man(a1-6)]Man(b1-4)GlcNAc(b1-4)GlcNAc
# How it was run: as §1
# [37] = target: Neu5Ac(a2-3)Gal6S(b1-4)GlcNAc
# How it was run: as §1
# [38] = target: Neu5Ac(a2-3)[GalNAc(b1-4)]Gal(b1-4)GlcNAc
# How it was run: as §1
# Neu5Ac(a2-6)Gal = target: Neu5Ac(a2-6)Gal
# How it was run: as §1
# [39] = target: Neu5Ac(a2-6)Gal(b1-4)GlcNAc(b1-2)Man(a1-3)Man(b1-4)GlcNAc(b1-4)GlcNAc
# How it was run: as §1
# [40] = target: Neu5Ac(a2-6)Gal(b1-4)GlcNAc(b1-2)Man(a1-3)[Neu5Ac(a2-3)Gal(b1-4)GlcNAc(b1-2)Man(a1-6)]Man(b1-4)GlcNAc(b1-4)GlcNAc
# How it was run: as §1
# [41] = target: Neu5Ac(a2-6)Gal(b1-4)GlcNAc(b1-2)Man(a1-3)[Neu5Ac(a2-6)Gal(b1-4)GlcNAc(b1-2)Man(a1-6)]Man(b1-4)GlcNAc(b1-4)[Fuc(a1-6)]GlcNAc
# How it was run: as §1
# [42] = target: Neu5Ac(a2-6)Gal(b1-4)GlcNAc(b1-3)Gal(b1-4)GlcNAc(b1-3)Gal(b1-4)GlcNAc(b1-2)Man(a1-3)[Neu5Ac(a2-6)Gal(b1-4)GlcNAc(b1-3)Gal(b1-4)GlcNAc(b1-3)Gal(b1-4)GlcNAc(b1-2)Man(a1-6)]GalNAc
# How it was run: as §1
binder,measurement,setting,value
B1,glycan array binding signal (z-score),[1],-0.588
same,glycan array binding signal (z-score),[2],2.16
same,glycan array binding signal (z-score),[3],-0.377
same,glycan array binding signal (z-score),[4],-0.431
same,glycan array binding signal (z-score),[5],-0.336
same,glycan array binding signal (z-score),[6],-0.291
same,glycan array binding signal (z-score),[7],0.129
same,glycan array binding signal (z-score),[8],0.092
same,glycan array binding signal (z-score),[9],-0.231
same,glycan array binding signal (z-score),[10],0.142
same,glycan array binding signal (z-score),[11],9.55
same,glycan array binding signal (z-score),Gal(a1-3)GalNAc,-0.387
same,glycan array binding signal (z-score),[12],-0.229
same,glycan array binding signal (z-score),[13],0.774
same,glycan array binding signal (z-score),[14],-0.462
same,glycan array binding signal (z-score),[15],-0.166
same,glycan array binding signal (z-score),[16],2.08
same,glycan array binding signal (z-score),[17],0.004
same,glycan array binding signal (z-score),[18],-0.209
same,glycan array binding signal (z-score),[19],2.03
same,glycan array binding signal (z-score),[20],-0.229
same,glycan array binding signal (z-score),[21],2.63
same,glycan array binding signal (z-score),[22],3.07
same,glycan array binding signal (z-score),[23],2.1
same,glycan array binding signal (z-score),[24],11.2
same,glycan array binding signal (z-score),[25],3.47
same,glycan array binding signal (z-score),[26],0.004
same,glycan array binding signal (z-score),Gal3S6S(b1-4)GlcNAc,-0.251
same,glycan array binding signal (z-score),Gal6S(b1-4)Glc6S,0.254
same,glycan array binding signal (z-score),Gal6S(b1-4)GlcNAc6S,0.049
same,glycan array binding signal (z-score),[27],0.242
same,glycan array binding signal (z-score),[28],-0.295
same,glycan array binding signal (z-score),[29],-0.522
same,glycan array binding signal (z-score),[30],-0.255
same,glycan array binding signal (z-score),GlcNAc(b1-3)Man,-0.185
same,glycan array binding signal (z-score),[31],-0.456
same,glycan array binding signal (z-score),[32],-0.159
same,glycan array binding signal (z-score),[33],-0.15
same,glycan array binding signal (z-score),[34],-0.322
same,glycan array binding signal (z-score),[35],-0.444
same,glycan array binding signal (z-score),[36],-0.245
same,glycan array binding signal (z-score),[37],-0.618
same,glycan array binding signal (z-score),[38],-0.321
same,glycan array binding signal (z-score),Neu5Ac(a2-6)Gal,-0.301
same,glycan array binding signal (z-score),[39],0.007
same,glycan array binding signal (z-score),[40],-0.03
same,glycan array binding signal (z-score),[41],2.94
same,glycan array binding signal (z-score),[42],3.49
